Assay results published in PubChem BioAssay AID1159580 (chemical genetic matrix, 2015).
Among all 5,500 compounds or so, about 2,000 (36%) were called active. Not shown: some 18% with an inconclusive outcome. Rule as the data show it: active = normalized growth mostly below about 0.91 (no sharp cut-off); inconclusive = no clear call, values can overlap the other calls; inactive = mostly above about 0.92. Some of the results follow.

Experiment: chemical genetic growth profiling, strain panel (AID 1159580);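 also: tested at 20 µM; growth read once vehicle control cultures reached saturation at 30 °C; 1 = growth at the plate median or of vehicle wells; lower values mean less growth of the strain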
Conditions: S. cerevisiae deletion strains, growth OD

Measured: normalized growth

CC(C)c1c(C(=O)c2ccccc2)c(-c2ccccc2)c(-c2ccc(F)cc2)n1CC[C@@H](O)C[C@@H](O)CC(=O)O
inactive: locus YAL030W, strain snc1, active compounds read low 0.94 | locus YBR009C, strain hhf1, active compounds read low 0.924 | locus YBR171W, strain sec66, active compounds read low 0.984 | locus YCL011C, strain gbp2, active compounds read low 0.942 | locus YCL069W, strain vba3, active compounds read low 0.934 | locus YDL005C, strain med2, active compounds read low 0.987 | locus YDL040C, strain nat1, active compounds read low 0.99 | locus YDR001C, strain nth1, active compounds read low 0.957 | locus YDR159W, strain sac3, active compounds read low 0.882 | locus YDR195W, strain ref2 1.04 | locus YDR297W, strain sur2, active compounds read low 0.946 | locus YDR335W, strain msn5, active compounds read low 0.919 | locus YDR392W, strain spt3, active compounds read low 1.01 | locus YEL037C, strain rad23, active compounds read low 0.935 | locus YEL061C, strain CIN8 (second series), active compounds read low 0.955 | locus YER016W, strain bim1, active compounds read low 0.949 | locus YER111C, strain swi4, active compounds read low 0.981 | locus YER155C, strain BEM2 (second series), active compounds read low 0.917 | locus YGL167C, strain pmr1, active compounds read low 1 | locus YGL173C, strain kem1, active compounds read low 0.907 | locus YGL227W, strain vid30, active compounds read low 0.962 | locus YGL240W, strain doc1, active compounds read low 0.981 | locus YJL095W, strain BCK1 (second series), active compounds read low 0.957 | locus YJL115W, strain asf1, active compounds read low 0.953 | locus YJL129C, strain trk1, active compounds read low 0.916 | locus YJL164C, strain tpk1, active compounds read low 0.922 | locus YJL166W, strain qcr8, active compounds read low 0.926 | locus YKL160W, strain elf1, active compounds read low 0.921 | locus YKR026C, strain gcn3, active compounds read low 0.952 | locus YKR091W, strain srl3, active compounds read low 0.98 | locus YLL026W, active compounds read low 0.937 | locus YLL041C, strain sdh2, active compounds read low 0.981 | locus YLR027C, strain aat2, active compounds read low 0.933 | locus YLR258W, strain gsy2, active compounds read low 0.932 | locus YLR262C, strain YPT6 (second series), active compounds read low 0.973 | locus YLR320W, strain mms22, active compounds read low 0.899 | locus YLR342W, strain FKS1, active compounds read low 0.94 | locus YLR384C, strain iki3, active compounds read low 0.959 | locus YML120C, strain ndi1, active compounds read low 0.93 | locus YMR058W, strain fet3, active compounds read low 0.909 | locus YMR129W, active compounds read low 0.946 | locus YMR205C, strain PFK2, active compounds read low 0.946 | locus YNL071W, strain lat1, active compounds read low 0.939 | locus YNL209W, strain ssb2, active compounds read low 0.939 | locus YNL248C, strain rpa49, active compounds read low 1.02 | locus YNL322C, strain KRE1 (second series), active compounds read low 0.977 | locus YNR049C, strain mso1, active compounds read low 0.952 | locus YOR080W, strain dia2, active compounds read low 0.939 | locus YOR106W, strain vam3, active compounds read low 0.877 | locus YOR265W, strain rbl2, active compounds read low 0.95 | locus YOR290C, strain snf2, active compounds read low 0.895 | locus YPL078C, strain atp4, active compounds read low 0.908 | locus YPL106C, strain sse1, active compounds read low 1.11 | locus YPL240C, strain hsp82, active compounds read low 0.971

COc1cc2c(cc1OC)C(C)N(C(=O)c1sc3ccccc3c1Cl)CC2 (stereo not given)
inactive: locus YAR019C, strain CDC15, active compounds read low 0.981 | locus YBL105C, strain PKC1, active compounds read low 0.975 | locus YBR135W, strain CKS1, active compounds read low 0.97 | locus YBR136W, strain MEC1, active compounds read low 0.975 | locus YBR160W, strain CDC28, active compounds read low 0.968 | locus YDL017W, strain CDC7, active compounds read low 0.98 | locus YDL028C, strain MPS1, active compounds read low 0.982 | locus YDL101C, strain DUN1, active compounds read low 0.982 | locus YDL108W, strain KIN28, active compounds read low 0.974 | locus YDL132W, strain cdc53, active compounds read low 0.974 | locus YDL214C, strain PRR2, active compounds read low 0.928 | locus YDR052C, strain DBF4, active compounds read low 0.989 | locus YDR054C, strain cdc34, active compounds read low 0.972 | locus YDR226W, strain ADK1, active compounds read low 0.975 | locus YDR477W, strain SNF1, active compounds read low 0.934 | locus YER123W, strain YCK3, active compounds read low 0.9 | locus YER133W, strain GLC7, active compounds read low 0.936 | locus YFL009W, strain cdc4, active compounds read low 0.972 | locus YFL029C, strain CAK1, active compounds read low 0.968 | locus YFR003C, strain YPI1, active compounds read low 0.978 | locus YFR019W, strain FAB1, active compounds read low 0.943 | locus YFR028C, strain CDC14, active compounds read low 0.977 | locus YGR040W, strain KSS1, active compounds read low 0.899 | locus YGR052W, strain FMP48, active compounds read low 0.981 | locus YGR092W, strain DBF2, active compounds read low 0.921 | locus YHR030C, strain SLT2, active compounds read low 0.93 | locus YHR079C, strain IRE1, active compounds read low 0.933 | locus YHR082C, strain KSP1, active compounds read low 0.958 | locus YHR205W, strain SCH9, active compounds read low 0.976 | locus YIL147C, strain SLN1, active compounds read low 0.984 | locus YJL095W, strain BCK1, active compounds read low 0.947 | locus YJL128C, strain PBS2, active compounds read low 0.955 | locus YJL157C, strain FAR1, active compounds read low 0.912 | locus YJR016C, strain ILV3, active compounds read low 0.97 | locus YJR066W, strain TOR1 (second series), active compounds read low 0.891 | locus YJR066W, strain TOR1, active compounds read low 0.983 | locus YKL048C, strain ELM1, active compounds read low 0.928 | locus YKL067W, strain YNK1, active compounds read low 0.943 | locus YKL101W, strain HSL1, active compounds read low 0.897 | locus YKL193C, strain SDS22, active compounds read low 0.981 | locus YKL203C, strain TOR2, active compounds read low 0.959 | locus YLR113W, strain HOG1, active compounds read low 0.865 | locus YLR133W, strain CKI1, active compounds read low 0.916 | locus YLR403W, strain SFP1, active compounds read low 0.906 | locus YML070W, strain DAK1, active compounds read low 0.912 | locus YMR001C, strain CDC5, active compounds read low 0.975 | locus YMR205C, strain PFK2 (second series), active compounds read low 0.948 | locus YMR277W, strain FCP1, active compounds read low 0.978 | locus YNL006W, strain LST8, active compounds read low 0.99 | locus YNL020C, strain ARK1, active compounds read low 0.922 | locus YNL161W, strain CBK1, active compounds read low 0.97 | locus YNL183C, strain NPR1, active compounds read low 0.948 | locus YNL207W, strain RIO2, active compounds read low 0.978 | locus YNL222W, strain SSU72, active compounds read low 0.966 | locus YNL307C, strain MCK1 (second series), active compounds read low 0.911 | locus YOL078W, strain AVO1, active compounds read low 0.972 | locus YOL136C, strain PFK27, active compounds read low 0.906 | locus YOR061W, strain CKA2, active compounds read low 0.914 | locus YOR119C, strain RIO1, active compounds read low 0.982 | locus YOR231W, strain MKK1, active compounds read low 0.891 | locus YOR329C, strain SCD5, active compounds read low 0.978 | locus YPL031C, strain PHO85, active compounds read low 0.927 | locus YPL153C, strain RAD53, active compounds read low 0.905 | locus YPL204W, strain HRR25, active compounds read low 0.905 | locus YPL209C, strain IPL1, active compounds read low 0.968 | locus YPL256C, strain CLN2, active compounds read low 0.894 | locus YPR025C, strain CCL1, active compounds read low 0.976 | locus YPR106W, strain ISR1, active compounds read low 0.963 | locus YPR111W, strain DBF20, active compounds read low 0.949 | strain NNK1, active compounds read low 0.972 | strain TSCII, active compounds read low 0.969
